Only some compounds are listed: those with a hit (about 2.8% of all), similar ones and a draw of the others.
KDM5B inh = Primary screen for KDM5B Histone Demethylases FDH-coupled qHTS. Lysine-specific demethylase 5B (Homo sapiens), Q9UGL1. KDM5B demethylase, FDH-coupled NADH fluorescence (FDH is formaldehyde dehydrogenase). Potency, µM (titrated, usually from 57.7 µM), most hits filed as inhibitors. 220,000 compounds, 2.6% hits; active = well fitted inhibition curve with a large enough effect; inconclusive = small, poorly fitted or top-dose-only effect; inactive = no such curve, though single readings can be large or run the other way; note: potency is the fitted concentration of half-maximal effect; 0% is about no effect; nearly all actives have a fitted effect of over 70% in size
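Inhibition is measured as reduced NADH fluorescence generation from FDH coupling to formaldehyde release. Truncated KDM5BΔAP at 200 nM final acts on H3K4me3 peptide (12.5 µM in substrate mix) in pH 7.5 HEPES buffer with Tween-20, 30 min, room temperature.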
IP6K1 inhibitor = Primary qHTS assay for small molecule inhibitors of Inositol hexaphosphate kinase 1 (IP6K1) | activity change, % (series mostly up to about 58 µM) | Inositol hexakisphosphate kinase 1 (Homo sapiens), Q92551 | IP6K1 kinase, ADP-Glo luminescence, 2 h; stronger effect = lower value | 140,000 compounds, 0.81% hits; in the data active = activity change below about -25%; note: % is set by controls: 0 for no effect and ±100 for the full control effect
Target sequence (Q92551 whole entry, looked up): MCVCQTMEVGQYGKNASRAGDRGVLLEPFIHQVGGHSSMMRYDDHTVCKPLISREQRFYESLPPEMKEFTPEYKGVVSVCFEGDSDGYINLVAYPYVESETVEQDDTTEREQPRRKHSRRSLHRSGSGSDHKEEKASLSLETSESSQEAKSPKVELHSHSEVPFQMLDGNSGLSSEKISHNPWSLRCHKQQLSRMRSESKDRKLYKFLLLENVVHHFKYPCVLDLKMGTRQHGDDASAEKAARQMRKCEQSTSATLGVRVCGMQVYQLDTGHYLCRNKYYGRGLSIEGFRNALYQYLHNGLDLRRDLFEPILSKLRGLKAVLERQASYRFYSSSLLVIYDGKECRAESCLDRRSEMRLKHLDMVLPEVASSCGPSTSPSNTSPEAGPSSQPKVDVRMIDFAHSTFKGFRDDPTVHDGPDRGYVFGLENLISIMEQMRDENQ
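ADP-Glo luminescence measures ADP made by human IP6K1 during a 2 h RT reaction with ATP/IP6 (mix at 1.3 mM/130 uM); top library doses 57.5 and 19.1 uM final.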
The depositor's hits bear a star.

Screening COc1cccc(-c2nn(-c3ccccc3)c(OC(C)=O)c2-c2ccc(NC(=O)C3CCCC3)cc2)c1 returned KDM5B inh 12.6µM* and IP6K1 inhibitor 4.3.
For CN(C)c1ccc(-c2nnc([C@H]3CCN(CC4CCCCC4)C3)o2)cc1 the results were KDM5B inh 31.6µM* and IP6K1 inhibitor 3.0.
`COc1cccc(-c2cc(-c3c(C)noc3C)c3cncn3c2)c1` gave KDM5B inh inconclusive and IP6K1 inhibitor -10.7.
`COc1ccc(-c2nc(C(C)C)nc3c2CCN([S+](=O)([O-])c2ccc(C)cc2)CC3)cc1` gave KDM5B inh inactive and IP6K1 inhibitor 12.5.
CSc1ccccc1C(=O)Nc1ccc(C)c(F)c1 was read as KDM5B inh inactive.
Screening CC[N+]1(CC=C(C)C)CCCCC1 returned KDM5B inh inactive.
`O=C(N[C@H](Cc1ccncc1)C1CC(O)C1)c1ccc(CO)o1` (stereo partly specified) gave KDM5B inh inactive and IP6K1 inhibitor -5.3.
Screening O=C(NCC1CC1)c1cc(Br)cn2ccnc12 returned KDM5B inh inconclusive and IP6K1 inhibitor -7.7.
`CN(C)C(=O)C1CCN(Cc2ccccc2-c2ccccc2F)CC1` gave IP6K1 inhibitor 19.0.
`Cc1nn2c(c1-c1cccnc1N1CCOCC1)N(CC1CC1)CCC2` gave KDM5B inh 35.5µM* and IP6K1 inhibitor 8.3.
`FC(F)(F)c1ccc(-c2noc([C@@H]3Cc4nc[nH]c4CN3CC3CCCCC3)n2)cc1` gave KDM5B inh inconclusive and IP6K1 inhibitor -14.2.
`CC(=O)NCCNC(=O)c1ccc(-c2ncc3cnc(-c4cccc(F)c4)cn23)cc1` gave KDM5B inh 28.2µM* and IP6K1 inhibitor -16.1.
For Cc1c(C)n2c3c(=O)[nH]c(=O)n(C)c3nc2n1CCCN1CCN(C)CC1 the results were KDM5B inh inactive.
For CC(O)CNC(=O)c1ccccc1 (stereo unspecified) the results were KDM5B inh inactive.
Screening COc1cccc(-c2cc3c(=O)n(CCNC(=O)c4ccc(OC)c(F)c4)ccn3n2)c1 returned KDM5B inh 20µM* and IP6K1 inhibitor -6.8.
CC(C)OCCCNC(=O)c1cc(C2CC2)nc2ccccc12 was read as KDM5B inh inactive.
`Cc1nn(-c2ccc(Cl)nn2)c2c1C(c1ccc(C#N)cc1)CC(=O)N2` (stereo unspecified) gave KDM5B inh inactive.
For COc1ccccc1N1CCN(S(=O)(=O)c2ccc(F)c(C(=O)Nc3ccc(Cl)cc3C(F)(F)F)c2)CC1 the results were KDM5B inh inactive and IP6K1 inhibitor -34.0*.
Cn1ccc(NC(=O)c2cc(-c3ccccc3F)cc3c2OCCN3Cc2cccnc2)n1 was read as KDM5B inh 28.2µM* and IP6K1 inhibitor -16.9.
Screening O=C1COc2ccc(-c3ccccc3)nc2CN1Cc1ccc(F)cc1 returned KDM5B inh inactive and IP6K1 inhibitor 0.9.
`COc1cc(-c2ccnc3nc(CCc4ccccc4)nn23)cc(OC)c1OC` gave KDM5B inh 14.1µM* and IP6K1 inhibitor 13.1.
`CC(C)NC(=O)N1CCN(C2CCNCC2)C(=O)C1` gave KDM5B inh inconclusive and IP6K1 inhibitor 6.2.
For CCN1CCN(c2oc(-c3ccccc3F)nc2C#N)CC1 the results were KDM5B inh inactive.
Cc1noc(C)c1CC(=O)N1CCCC2(C1)Nc1cccnc1NC2=NCc1ccccc1 (stereo unspecified) was read as KDM5B inh 28.2µM* and IP6K1 inhibitor 12.2.
Cc1ccc(/C(=N/O)c2cccs2)cc1 was read as KDM5B inh inactive.
O=C(NCc1ccc(N2CCOCC2)cc1)c1cc2c(s1)CN(C1CC1)C2 was read as KDM5B inh 11.2µM* and IP6K1 inhibitor 12.7.
`COc1ccc(-c2nc3c(c(-c4ccccc4)n2)CN(C(C)=O)CC3)cc1` gave KDM5B inh 28.2µM* and IP6K1 inhibitor -9.6.
Screening CCOc1cccc(CN(C)Cc2cn[nH]c2-c2ccc(F)cc2)c1O returned KDM5B inh inconclusive and IP6K1 inhibitor 0.0.
Screening O=C(CN1CCCCCCC1)N1CCn2nc(Cc3ccccc3)cc2C1 returned KDM5B inh inconclusive and IP6K1 inhibitor 10.5.
Screening CCn1cc(S(=O)(=O)N2CCC(CCc3nc(C4CCOCC4)no3)CC2)cn1 returned IP6K1 inhibitor 8.9.
COc1ccc(C(=O)NCc2nnc3ccc(-c4ccc(C)c(C)c4)nn23)cc1 was read as KDM5B inh 20µM* and IP6K1 inhibitor -3.2.

High-throughput results as filed in PubChem.
